Cycloheximide cs – Cycloheximide Counterscreen for Small Molecule Inhibitors of Shiga Toxin | max response, % | AID 2314, 2010 | 300,000 compounds, 12% hits | cell reporter, cycloheximide protein synthesis inhibition counterscreen; in the data active = max response mostly above about 13%, no sharp cut-off; inactive = mostly below about 14%; note: read at 38.3 µM for the half of the compounds with a filed dose; 0% is about no effect
Shiga inhibitor – A qHTS for Small Molecule Inhibitors of Shiga Toxin | inhibition, % at 38.7 µM | 290,000 compounds, 9.2% hits | Vero cells, Shiga toxin protein synthesis inhibition reporter; in the data active = inhibition mostly above about 28%, no sharp cut-off; inactive = mostly below about 43%; note: 0% is about no effect
LASV entry inh – qHTS for Inhibitors of binding or entry into cells for Lassa Virus. 300,000 compounds, 1.2% hits. Lassa virus pseudotype entry inhibition, cell reporter. Potency, µM (doses to about 37.9 µM), inactives show at the highest dose activity change, negative = inhibition, most hits filed as inhibitors; calls by dose curve; tested in HEK293 cells; note: potency is the fitted concentration of half-maximal effect; % is set by controls: 0 for no effect and ±100 for the full control effect; nearly all actives have a fitted effect of over 50% in size
AMA1 RON2 block – qHTS for Inhibitors of AMA1-RON; Towards Development of Antimalarial Drug Lead: Primary Screen. AlphaScreen AMA1-biotinylated RON2 peptide binding. 360,000 compounds, 0.2% hits. Plasmodium falciparum AMA1 (3D7) - RON2 peptide interaction. Potency, µM (highest dose often 58.2 µM), inactives show at the top dose activity change, negative = inhibition, usual class: inhibitors. AID 720542, 2013; active = well fitted inhibition curve with a large enough effect; inconclusive = small, poorly fitted or top-dose-only effect; inactive = no such curve, though single readings can be large or run the other way;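 note: potency is the fitted concentration of half-maximal effect; 0% = vehicle wells and -100% = peptide control; nearly all actives have a fitted effect of over 45% in size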
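AMA1 (3D7) with his tag at 25 nM final met compounds first, then biotinylated RON2 peptide at 25 nM; detection used donor plus acceptor beads, 10 µg/mL apiece, read by AlphaScreen after 30 min at room temperature.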
Marburg entry inh – qHTS for inhibitors of binding or entry into cells for Marburg Virus; Marburg virus pseudotyped entry inhibition, cell reporter; Potency, µM (series often up to 37.8 µM), inactives show at the highest dose activity change, negative = inhibition, actives largely listed as inhibitors; 300,000 compounds, 1.8% hits; calls by dose curve; tested in HEK293 cells; note: potency is the fitted concentration of half-maximal effect; % is set by controls: 0 for no effect and ±100 for the full control effect
* hit, by the source's call; ? = inconclusive; / = no result shown; + = active, no number; [ ] = dose if it differs, or a comment. Only a selection was taken, and hits are over-represented in it overall.

SMILES	Cycloheximide cs	Shiga inhibitor	LASV entry inh	AMA1 RON2 block	Marburg entry inh
O=[N+]([O-])c1ccc2c(c1N1CCCCC1)=NC1(CCCCC1)[N+]=2[O-]	1.9	1.8	6.6%	?	5.8%[46.1 µM]
COc1ccc(-c2ccc(=O)n(Cc3c(F)cccc3Cl)n2)cc1	22.5*	48.3*	/	6.5%	/
COC(=O)c1ccc(CSc2nnc(-c3c[nH]c4ccccc34)n2-c2ccccc2)cc1	18.3*	+	?	-1.5%	?
CCOC(=O)c1ccc(NS(=O)(=O)c2ccc3c(c2)CCN3C(=O)CC)cc1	/	/	-5.6%[46.1 µM]	/	?
Cc1ccc(NCC(=O)c2ccc([N+](=O)[O-])cc2)cc1	42.8*	85.3*	-0.9%	-25.9%	?
Cc1oc(-c2ccc(Cl)cc2)nc1CSc1nnc(C)n2c1cc1sccc12	/	/	-2.8%[46.1 µM]	/	/
CCCCOc1ccc(OC(=O)c2sc3ncn(Cc4cccc(F)c4)c(=O)c3c2C)cc1	/	/	26.1%[46.1 µM]	/	/
CO[C@H]1CN(C)C(=O)c2cc(NC(=O)c3cc(C)on3)ccc2OC[C@@H](C)N(C(=O)C2CC2)C[C@H]1C	/	/	/	-0.5%	/
CCOC(=O)CSc1ccc2ccccc2n1	4.5	19.5	20.5%	20.1%	9.5%
O=C1C(C=NCCCn2ccnc2)=C(O)c2ccccc21	/	/	11.6%	-16.9%	?
Cc1cc(O)c(NC(=O)c2ccc(Br)o2)cc1C	46.1*	65.8*	?	-25.0%	15.6%
N#CC(c1ccccc1O)N1N=C(c2ccccc2)CC1c1ccccc1 (stereo not drawn)	62.8*	96.6*	/	94.8%	/
COc1ccc(/C=N/NC(=S)Nc2ccccc2)cc1COc1ccc(Br)cc1	9.4	35.7	/	65.4%	/
COc1ccc2c(c1)CO[C@H]([C@H](O)COC(C)=O)[C@H]2C=Cc1ccccc1	/	/	/	/	-2.1%[14.2 µM]
NC(=O)c1ccccc1NC(=O)CN1CCN(Cc2ccc(Cl)cc2Cl)CC1	-5.0	-10.1	-26.3%	-8.3%	?
CCn1cc(/C=C/C(=O)Nc2ccc(C)cc2Br)cn1	28.7*	+	?	-20.0%	10.8%
COc1ccccc1/C=C1/SC(=S)N(C(C)C(=O)NC2C=CS(=O)(=O)C2)C1=O (stereo not drawn)	18.7*	19.5	/	-7.6%	/
Cc1cc2ccccn2c1C(=S)NC(=O)c1ccccc1	15.8	37.2*	21.2%	?	?
Cc1ccccc1NC(=O)c1cnc2ccccn2c1=O	78.9*	86.1*	?	0.0%	?
O=C(C1CCN(S(=O)(=O)Cc2ccccc2)CC1)N1CCN(c2ccc(F)cc2)CC1	/	/	-30.2%[46.1 µM]	/	-20.0%[46.1 µM]
Cc1cc(C)cc(Nc2ncnc3nc[nH]c23)c1	17.0	40.5*	?	27.0%	?
CCN(C(=O)C(=O)c1c[nH]c2ccccc12)c1ccccc1	17.8*	18.7	/	13.1%	/
CC1CN(S(=O)(=O)c2cc(C(=O)NCCCN3CCCC3=O)ccc2Cl)CC(C)O1 (stereo not drawn)	/	/	2.1%	-9.2%	2.24µM*
Cc1nc2cc(-c3ccccc3)nn2c(N)c1-c1ccccc1	/	/	/	-7.8%	/
c1ccn2c(SCc3ccc4c(c3)OCCO4)nnc2c1	51.3*	98.1*	/	-8.8%	/
SMILES	Cycloheximide cs	Shiga inhibitor	LASV entry inh	AMA1 RON2 block	Marburg entry inh
CCC(C(=O)NC1CCCC1)N(C(=O)c1snc(C(N)=O)c1N)c1ccc(C)cc1C (stereo not drawn)	-3.6	1.8	?	20.7%	?
Cc1ccc(S(=O)(=O)/N=C(\N)Nc2nc(C)c3ccccc3n2)cc1	20.5*	15.7	1.5%	-1.5%	?
CCc1sc(C(=O)Nc2ccc(OC)c(S(=O)(=O)N3CCOCC3)c2)cc1C	/	/	/	-5.2%	/
COc1ccc(NC(=O)c2c(C)nn(-c3ccccc3)c2Cl)cc1	15.7*	/	?	-10.5%	?
Cc1ccc(OCc2cc(C(=O)N(CCO)Cc3cccs3)no2)cc1C	50.8*	160.4*	?	-1.3%	-9.7%
COc1ccc(C=C(C(=O)c2ccccc2)C(=O)c2ccccc2)cc1	/	/	/	126.4%	/
O=C(c1cc(-c2ccccc2)on1)N1CCN(Cc2ccc3c(c2)OCO3)CC1	2.3	-16.5	12.6%	-13.6%	-2.5%
CCCCOC(=S)NC(=O)c1sc2ccccc2c1Cl	21.7	36.4	/	110.9%	-3.0%
O=C1CN(C(=O)/C=C/c2cc(Br)ccc2F)CCN1	-2.8	-6.5	9.6%	-22.4%	4.0%[46.1 µM]
Cc1cccn2cc(-c3cccc(NC(=O)c4cccs4)c3)nc12	32.3*	70.9*	28.8%	-21.6%	?
CCN1C(=O)/C(=C/c2nc3ccccc3c(=O)[nH]2)c2ccccc21	25.5*	-2.8	2.8%	-11.8%	?
Cc1cc(C(=O)COC(=O)C2CCN(C(=O)c3ccc(Cl)cc3)CC2)c(C)n1CC1CCCO1 (stereo not drawn)	66.1*	99.9*	-18.6%	-3.5%	10.0%[46.1 µM]
Cc1ccc(C(=O)Nc2nnc(C)s2)o1	9.9	-3.4	19.5%	2.1%	20.3%
CCCCNc1ncnc2c1cnn2-c1ccc(Cl)cc1	50.7*	71.5*	/	-7.2%	/
COc1ccccc1N1CCN(C(=O)c2ccc(COc3cccc4c3OC(C)(C)C4)cc2)CC1	/	/	?	-20.7%	?
O=C(O)c1cccc(-n2cnc3cccnc32)c1	/	/	?	/	17.9%[46.1 µM]
Cc1ccccc1NC(=O)Cc1cccs1	7.9	7.2	/	1.6%	/
Cc1ccccc1Nc1nc(N)nc(COC(=O)c2ccccc2)n1	81.5*	78.9*	?	-7.8%[11.6 µM]	2.9%
CCOc1ccccc1N=NC1C(=O)N(C(N)=S)N=C1C (stereo not drawn)	-1.6	-1.8	/	100.1%	/
O=C(c1ccccc1)c1ncc(C(F)(F)F)cc1Cl	1.3	-8.1	-20.8%	6.4%	6.8%
CCCc1ccc2c(N)c(C#N)sc2n1	5.9	21.9	-8.6%	3.6%	-0.3%
Cc1ccc(NC(=O)/C(C#N)=C/c2cccs2)c(C)c1	50.0*	100.8*	?	2.8%	?
O=C(NC1=NCCS1)c1ccccc1F	/	/	?	0.3%	3.2%[14.2 µM]
O=C(N/N=C/c1ccccc1[N+](=O)[O-])C(=O)N1CCCC1	20.0*	51.7*	6.0%	-19.0%	1.0%[46.1 µM]
CCCCCCOC(=O)c1ccccc1N	38.9*	76.3	1.2%	22.9%	24.8%
SMILES	Cycloheximide cs	Shiga inhibitor	LASV entry inh	AMA1 RON2 block	Marburg entry inh
O=c1c2ccccc2nc2n1CC/C2=C\c1ccccc1[N+](=O)[O-]	-1.8	57.8	/	/	2.4%
O=C(Cc1ccc2c(c1)OCO2)NN=Cc1ccc([N+](=O)[O-])o1	/	/	?	-19.1%	10µM*
CC(C)C[C@H]1CN([C@@H](Cc2ccccc2)CN2CCC[C@@H]2CN2C(=O)C(=O)NC[C@@H]2Cc2ccccc2)C(=O)C(=O)N1CC1CCCCC1	/	/	/	1.0%	/
Cc1ccc2nc(NC(=S)NC(=O)c3ccco3)sc2c1	67.4*	137.7*	?	61.0%	3.9%
COc1ccc([C@@]23Oc4cc(OC)cc(OC)c4[C@]2(O)[C@H](O)[C@H](C(=O)N(C)C)[C@H]3c2ccccc2)cc1	/	/	?	19.0%	0.112µM*
CN(C)c1ccc(C(=O)OCC(=O)NCCC2=CCCCC2)cc1	1.1	10.3	?	-0.8%	-8.4%[46.1 µM]
Cc1ccc(NC(=O)CN2C(=O)COc3ccc(S(=O)(=O)NC4CCCC4)cc32)cc1N(C)C	/	/	-18.5%[46.1 µM]	/	/

Assay outcomes: PubChem BioAssay, National Center for Advancing Translational Sciences (NCATS)
